Assay results reported in the supplement of paper PMC12494721.
Where a name gives a salt, the structure may show the parent alone.

tested on: Klebsiella aerogenes DSM 30053; test: fold change of Cadaverine concentration vs plate DMSO controls (fold change (ratio)); higher = more amine produced, active = hit call of the paper (significant change in both replicates, either direction); conditions: incubation time: 27 h, anaerobic, 37 °C;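 for the amine columns active = adjusted P below 0.05 in both replicates with a change the same way and a mean fold change under 0.8 or over 1.25; inactive = the rest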
Outline: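 Using LC–triple-quadrupole MS with dynamic MRM, amines were quantified against external calibration curves and corrected for drift within each batch. Samples were whole anaerobic mGAM cultures of four gut strains, grown 27 h at 37 °C from OD 0.1 before 1:1 dilution, extracted with cold acetonitrile/methanol containing 0.1% formic acid and centrifuged. Compounds were present at 20 µM final (sweeteners at 50 µM final). The numbers are fold changes versus plate DMSO controls, each the mean of 2 biological replicates.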

Row | SMILES | fold change of Cadaverine concentration
1 | CCc1nc(N)nc(N)c1-c1ccc(Cl)cc1 [Pyrimethamine] (20 µM) | 0.989 (inactive)
2 | CC(=O)Oc1cccc2c1C(=O)c1c(OC(C)=O)cc(C(=O)O)cc1C2=O [Diacerein] (20 µM) | 1 (inactive)
3 | CC(C)(CO)[C@@H](O)C(=O)NCCCO [(D)-Panthenol] (20 µM) | 0.996 (inactive)
4 | CCc1cc(Cl)c(OC)c(C(=O)NC[C@@H]2CCCN2CC)c1O [(S,-) Eticlopride hydrochloride] (20 µM) | 0.985 (inactive)
5 | O=C1c2cccc(O)c2C(=O)c2c(O)cccc21 [Danthron] (20 µM) | 1.01 (inactive)
6 | CN(C)CCC(c1ccc(Br)cc1)c1ccccn1 (centres undefined) [Brompheniramine maleate] (20 µM) | 1.03 (inactive)
7 | NC[C@H]1O[C@H](O[C@H]2[C@H](O[C@@H]3O[C@H](CO)[C@@H](O)[C@H]3O)[C@@H](O)[C@H](N)C[C@@H]2N)[C@H](N)[C@@H](O)[C@@H]1O [Ribostamycin sulfate salt] (20 µM) | 0.994 (inactive)
8 | NS(=O)(=O)c1cc2c(cc1Cl)N=CNS2(=O)=O [Chlorothiazide] (20 µM) | 1.01 (inactive)
9 | CCc1oc2ccccc2c1C(=O)c1cc(Br)c(O)c(Br)c1 [Benzbromarone] (20 µM) | 0.998 (inactive)
10 | O=C1NCN(c2ccccc2)C12CCN(CCCC(c1ccc(F)cc1)c1ccc(F)cc1)CC2 [Fluspirilene] (20 µM) | 0.995 (inactive)
11 | C[C@H](CCC(=O)O)[C@H]1CC[C@H]2[C@@H]3C(=O)C[C@@H]4CC(=O)CC[C@]4(C)[C@H]3CC(=O)[C@]12C [Dehydrocholic acid] (20 µM) | 1.01 (inactive)
12 | CCn1cc(C(=O)O)c(=O)c2ccc(C)nc21 [Nalidixic acid sodium salt] (20 µM) | 0.966 (inactive)
13 | COc1cc(C(=O)NS(=O)(=O)c2ccccc2C)ccc1Cc1cn(C)c2ccc(NC(=O)OC3CCCC3)cc12 [Zafirlukast] (20 µM) | 1.01 (inactive)
14 | NCCc1ccc(O)c(O)c1 [Dopamine hydrochloride] (20 µM) | 0.987 (inactive)
15 | Cc1c(-c2ccccc2)oc2c(C(=O)OCCN3CCCCC3)cccc2c1=O [Flavoxate hydrochloride] (20 µM) | 1 (inactive)
16 | Oc1c(I)cc(Cl)c2cccnc12 [Clioquinol] (20 µM) | 0.991 (inactive)
17 | CN(C)C(=N)NC(=N)N [Metformin hydrochloride] (20 µM) | 1.02 (inactive)
18 | N=C(N=C(N)N)N1CCOCC1 [Moroxidine hydrochloride] (20 µM) | 1.09 (inactive)
19 | CCOCC(O)COc1ccc(NC(=O)CC[S+](C)C)cc1 (centres undefined) [Suplatast Tosylate] (20 µM) | 0.991 (inactive)
20 | CCN1CCN(c2cc3c(cc2F)c(=O)c(C(=O)O)cn3C2CC2)CC1 [Enrofloxacin] (20 µM) | 0.938 (inactive)
21 | C=C1c2c(Cl)ccc(O)c2C(O)=C2C(=O)[C@]3(O)C(O)=C(C(N)=O)C(=O)[C@@H](N(C)C)[C@@H]3[C@@H](O)[C@H]12.O=C(O)c1cc(S(=O)(=O)O)ccc1O [Meclocycline sulfosalicylate] (20 µM) | 0.514 (active)
22 | C#CCN(C)CCCOc1ccc(Cl)cc1Cl [Clorgyline hydrochloride] (20 µM) | 0.991 (inactive)
23 | CC1(C)[C@H](C(=O)O)N2C(=O)C[C@H]2S1(=O)=O [Sulbactam] (20 µM) | 1.01 (inactive)
24 | CC(C)(C)C(=O)C(Oc1ccc(Cl)cc1)n1ccnc1 (centres undefined) [Climbazole] (20 µM) | 1.01 (inactive)
25 | CC1(C)O[C@@H]2[C@@H](CO[C@@]3(COS(N)(=O)=O)OC(C)(C)O[C@@H]23)O1 [Topiramate] (20 µM) | 0.989 (inactive)
26 | CN1CCC(OC(c2ccccc2)c2ccccc2)CC1 [Diphenylpyraline hydrochloride] (20 µM) | 0.983 (inactive)
27 | O=c1[nH]c(=O)n([C@H]2C[C@H](O)[C@@H](CO)O2)cc1/C=C/Br [Brivudine] (20 µM) | 1 (inactive)
28 | COC(=O)C1=C(C)NC(C)=C(C(=O)OCC(C)C)C1c1ccccc1[N+](=O)[O-] (centres undefined) [Nisoldipine] (20 µM) | 1.01 (inactive)
29 | CCOC(=O)C(C)(C)Oc1ccc(Cl)cc1 [Clofibrate] (20 µM) | 0.996 (inactive)
